This passage reports binding signal results from article PMC9838217, “Structure of SALL4 zinc finger domain reveals link between AT-rich DNA binding and Okihiro syndrome”.

Positions count from the first letter of the chain named.

The target of test [1] is T1, SALL4 ZFC4 R900W (HT-SELEX) (Mus musculus, UniProt Q8BX22 870-940, R900W).
T1 sequence: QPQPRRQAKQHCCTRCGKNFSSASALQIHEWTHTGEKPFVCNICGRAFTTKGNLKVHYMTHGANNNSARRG
Kind of test: HT-SELEX; high values mean tight binding. To be noted: protein: recombinant; vector His6-GST; dsDNA, one strand shown. The method in brief: (§1)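 Recombinant mouse SALL4 zinc finger cluster 4 (residues 870–940, 1 µg), purified, was mixed with library DNA (1.5 µg in the first cycle, 200 ng thereafter) in 100 µl of buffer containing 10 mM Tris–HCl pH 7.5, 50 mM NaCl, poly(dI-dC) and DTT, and left for 10 min at room temperature. Complexes were captured on Ni2+ beads, washed, amplified by PCR and reselected for up to 6 cycles in triplicate, after which MiSeq sequencing and a 6-mer scan followed. Binding signal is the read fraction of each canonical k-mer, given as fold change relative to the starting random library.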

The target in test [2] is T2, SALL4 ZFC4 G921D (HT-SELEX) (Mus musculus, UniProt Q8BX22 870-940, G921D).
T2 sequence: T1 sequence with W31R, G52D
Kind of test: HT-SELEX; high values mean tight binding. To be noted: protein: recombinant; vector His6-GST; dsDNA, one strand shown. The procedure, abridged: as §1

Turning to CCCACC, the binding signal in test [1] is 0.282 ± 0.00918 fold-change vs cycle 0; in test [2] it was 0.397 ± 0.0572 fold-change vs cycle 0.

Take GCGACA: the binding signal came out at 0.186 ± 0.0276 fold-change vs cycle 0 in test [1] and 0.338 ± 0.0565 fold-change vs cycle 0 in test [2].

AGAGGC: the binding signal in test [1] is 0.355 ± 0.0197 fold-change vs cycle 0; in test [2], 0.484 ± 0.0611 fold-change vs cycle 0.

For the sequence AGGCCC, the binding signal is 0.169 ± 0.00192 fold-change vs cycle 0 in test [1] and 0.296 ± 0.0789 fold-change vs cycle 0 in test [2].

Turning to CACGCA, the figures for the binding signal in test [1] and in test [2] were 0.282 ± 0.00613 fold-change vs cycle 0 and 0.422 ± 0.056 fold-change vs cycle 0, respectively.

For GCACGA, the binding signal in test [1] stood at 0.281 ± 0.0197 fold-change vs cycle 0; in test [2] it was 0.432 ± 0.0801 fold-change vs cycle 0.
